High-throughput results deposited in PubChem BioAssay by National Center for Advancing Translational Sciences (NCATS).
HCMV antiviral = human cytomegalovirus inhibition. HFF cells, HCMV-luciferase reporter, 72 h; active compounds read low. activity change, negative = inhibition, % at 57.5 µM. actives 4.5% (n = 410,000). AID 1259415; in the data active means activity change below about -60%; inconclusive means no clear call, values can overlap the other calls; inactive means above about -39%
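After 16 h attachment at 37C, HFF cells received test compound and HCMV-luciferase (1 PFU/cell); reporter luminescence read 72 h later, data normalized against buffer-only and known inhibitor Salinomycin.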
HCV inh = blocks hepatitis C virus | Potency, µM (titrated, usually from 41.8 µM), inactives show at the top dose activity change, negative = inhibition, usual class: inhibitors | AID 651820 | Huh7.5.1 HCVcc-Cre infection, luciferase reporter, 44 h | actives 3.4% (n = 340,000); further: potency means the concentration at half of the fitted maximal effect
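After 44 h co-culture of compound, cells and HCVcc-Cre (~0.5 moi), substrate is added for 15 min at room temperature and luciferase measured over 15 sec. Cells were seeded at 1,000/well and pre-cultured 4 h.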
Pf growth 96h = inhibits malaria parasite growth, 96 h; P. falciparum luciferase reporter growth, 96 h; Potency, µM (highest dose often 28.7 µM), for inactives: top-dose activity change, negative = inhibition, actives largely listed as inhibitors; actives 6.9% (n = 320,000); AID 504834; further: potency means the concentration at half of the fitted maximal effect
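Delayed-death screen, second-generation endpoint: infected erythrocytes, 2% hematocrit, 0.05% parasitemia final; 96 hours at 37 C, 5% CO2; luciferase detection reagent; luminescence decrease equals reduced growth.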
Pf growth 48h = inhibits P. falciparum growth in the first generation, 48 h | P. falciparum luciferase growth in erythrocytes, 48 h | Potency, µM (top dose mostly 28.7 µM), without a hit: at the highest dose activity change, negative = inhibition, actives largely listed as inhibitors | actives 5.9% (n = 310,000) | AID 504832; further: potency means the concentration at half of the fitted maximal effect
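Luminescence readout; reporter = integrated firefly luciferase in P. falciparum. RBC culture at 2% hematocrit, 0.1% parasitemia final, 37 C/5% CO2; decreased signal taken as growth inhibition.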
* = called active by the depositor; i = inactive; ? = inconclusive; nt = no result given. In the library only some 13% were active in any assay of this set; here they are far more common. Unless noted, the call rests on the fitted dose curve; in most records, active means well fitted inhibition curve with a large enough effect; inconclusive means small, poorly fitted or top-dose-only effect, or another doubt; inactive means no such curve, though single readings can be large or run the other way. On the % scale 0 is the no-effect control and ±100 the full control effect.

SMILES	HCMV antiviral	HCV inh	Pf growth 96h	Pf growth 48h
COc1cc(NC(=S)Nc2ccc(Br)cc2Cl)c(OC)cc1Cl	-40	-23%	?	?
CCc1ccccc1NC(=O)c1cc([N+](=O)[O-])ccc1N1CCOCC1	10	-6%	12%	26%
O=C(c1ccc(S(=O)(=O)Nc2ccccc2F)cc1)N1CCN(c2ccccn2)CC1	-26	4.5µM*	nt	nt
COc1ccc(NC(=O)c2sc3nc4n(c(=O)c3c2C)CCC4)cc1Cl	5	nt	nt	nt
CCC(Sc1nc(-c2ccccc2)[nH]c1S(=O)(=O)c1ccc(C)cc1)C(=O)O (stereo unspecified)	6	nt	nt	nt
COc1cc(C(=O)NC2CCCCC2)ccc1OCc1ccc(Cl)cc1Cl	?	3%	17%	10%
CCCCCCOc1ccc(N2C(=O)CC(N(CCc3ccc(S(N)(=O)=O)cc3)C(C)=O)C2=O)cc1 (stereo unspecified)	-37	13%	i	?
CCOc1cccc(OCCCCn2ccnc2)c1	-8	?	-9%	12µM*
N#CC(Cc1cccc(CC(C#N)(c2ccccc2)c2ccccc2)c1)(c1ccccc1)c1ccccc1	-19	-30%	0.83µM*	1.2µM*
O=C(Nc1c2ccccc2nc2ccccc12)C(Cl)(Cl)Cl	nt	?	36%	1µM*
Cc1ccc(-n2nc(C)c3nc(CCC(=O)Nc4cccc(C)c4C)c(=O)n(C)c32)cc1	3	nt	nt	nt
COc1ccc(S(=O)(=O)Nc2ccc3c(c2)sc(=O)n3C)cc1Cl	33	nt	nt	nt
CC1=C(c2ccc(C(C)C)cc2)S(=O)(=O)N=C1N1CCC(C(=O)NCCc2ccco2)CC1	-10	nt	nt	nt
COc1ccc(-c2nn(C)c3sc(C(=O)NCCN(C)C)cc23)cc1OC	87	?	56%	0%
Cn1cccc1/C=C1\CC(C(C)(C)C)C/C(=C\c2cccn2C)C1=O (stereo unspecified)	-25	2.5µM*	62%	nt
O=C1NCCN1CCNc1nc(NCC2CC2)nc2cc(-c3ccccc3)sc12	-25	nt	nt	nt
CCN(Cc1ccccc1)c1ccc(/C=C(\C#N)c2ccccn2)cc1	48	-4%	?	10%
O=C1N=c2ccccc2=C1c1sc(=S)n(NC(=O)c2cccc(O)c2)c1O	28	14%	1.9µM*	-1%
Cc1ccccc1-c1nc(S(=O)(=O)c2ccc(Br)cc2)c(NCc2cccnc2)o1	10	11µM*	nt	13µM*
COc1ccc(CCNC(=O)c2cc(S(=O)(=O)N3CCCC(C)C3)cn2C)cc1OC (stereo unspecified)	1	nt	nt	nt
Cc1cc(C)n(-c2ccnc3cc(Cl)ccc23)n1	14	-11%	6%	21%
O=C(c1ccccc1)c1ccc(Cn2cc(CCCO)nn2)cc1	?	10µM*	-18%	-10%
O=C(NCc1cccnc1)c1ccc(COc2ccc(Cl)cc2)cc1	-86*	?	313%	35%
COc1ccc(OC)c(NC(=O)c2ccccc2NC(=O)c2ccco2)c1	0	?	-6%	3.3µM*
CCN(CC)S(=O)(=O)c1ccc(N2CCCCC2)c(NC(=O)/C=C/c2cc(OC)c(OC)c(OC)c2)c1	-2	?	10µM*	?
SMILES	HCMV antiviral	HCV inh	Pf growth 96h	Pf growth 48h
CCC(C)c1ccccc1NC(=O)COC(=O)c1ccc2[nH]c3c(c2c1)CCCC3 (stereo unspecified)	-100*	?	?	?
Fc1ccc(CCNc2ncnc3[nH]ncc23)cc1	-36	?	nt	nt
COc1ccc(NC(=O)C2=C(C)Nc3ncnn3C2c2cccn2C)cc1 (stereo unspecified)	14	nt	nt	nt
CCOC(=O)c1c(-c2ccc(C)cc2)cn2ccccc12	17	10µM*	-14%	-23%
COc1ccccc1-n1c(CNC(=O)c2ccc(S(=O)(=O)N3CCCCC3)cc2)n[nH]c1=S	-70*	17%	2%	-3%
COc1cc(OC)cc(-c2c(C#Cc3ccsc3)c3cc(-c4cccc5[nH]ccc45)ccc3n2C)c1	7	-10%	3.3µM*	12µM*
O=C(c1cccc(N2C(=O)C3CC=CCC3C2=O)c1)N1CCCCCC1 (stereo unspecified)	10	6%	0.17µM*	5%
COC(=O)c1sccc1NC(=O)Nc1ccc(C)c(C)c1	22	-9%	-8%	184%
COc1cccc(NC(=O)Cc2csc(NC(=O)Nc3ccccc3OC)n2)c1	12	?	?	?
C=CCCC(=O)N[C@H]1CC[C@@]23CCCN2C(=O)CCC[C@H]3[C@H]1Cc1ccccc1	26	nt	nt	nt
Cc1ccc(C)c2c(N)c3c(nc12)CCCCC3 (tested in a mixture with another compound)	-70*	?	?	?
CCOC(=O)c1ccc(OCC2c3cc(OC)c(OC)cc3CCN2C(=O)Cc2ccc(OC)c(OC)c2)cc1 (stereo unspecified)	21	nt	nt	nt
Cc1cccc(COC[C@H](Cc2ccccc2)N2CCN(C(=O)c3ccc(C(F)(F)F)cc3)CCC2=O)c1	28	nt	nt	nt
O=C(CCSc1ccc(Cl)cc1)c1ccco1	-64*	?	?	-11%
O=C(O)CCNc1ccc(NCCC(=O)O)c2c1C(=O)c1ccccc1C2=O	-72*	-8%	?	?
COc1cccc(N2CC(C(=O)Nc3nnc(SCCC4OCCO4)s3)CC2=O)c1 (stereo unspecified)	56	-7%	9.3µM*	-21%
Cc1ccc2c(c1)cc1c(=O)n(Cc3ccc(Cl)cc3)nc(C)n12	1	nt	nt	nt
N/C(=N\OC(=O)c1ccccc1F)c1cccc([N+](=O)[O-])c1	59	0%	12µM*	146%
COc1ccc(-c2nnc3ccc(SCC(=O)Nc4nc5ccccc5s4)nn23)cc1OC	61	-1%	?	8.3µM*
CCN(C(=O)/C=C/c1ccccc1)C1CCCCC1	-15	-10%	13µM*	84%
Cc1ccc(Oc2ccc(NC(=O)c3ccco3)cc2)cc1	9	-6%	-2%	0.93µM*
O=C(NCCCN1CCCC1)c1ccc2c(c1)N(Cc1ccccc1)CCS2	-33	-10%	?	?
Cc1csc(NC(=O)C2CCN(S(=O)(=O)c3ccc4c(c3)oc(=O)n4C)CC2)n1	17	-13%	3.3µM*	nt
COc1ccc(CCn2c(C)ccc2C)cc1OC	nt	?	8.3µM*	5.2µM*
c1ccc(-c2cc3nc(NCC4CC4)nc(NCC4CCCCC4)c3s2)cc1	-92*	nt	nt	nt
O=[N+]([O-])c1ccc(NN=Cc2cc(Br)ccc2O)nc1	-100*	?	nt	nt
